A selection: hits, their analogues and other compounds. The true share with any hit is near 6.1%.
D1 agonist: human D1 receptor agonism. actives 1% (n = 360,000). HEK293 T-REx D1 cells, calcium flux, agonist mode. activation, % at 2 µM. P21728; in the data active = activation above about 30%; note: 0% is about no effect
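Tetracycline-induced HEK293 TREx D1 cells, force-coupled to calcium signalling, were dye-loaded with a no-wash calcium kit. Compound was pin-added after a 10 s baseline. Fluorescence was read kinetically at 1 cycle/s for 180 s, with calcium rises flagged as agonism.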
D1 antagonist: human D1 dopamine receptor antagonism | HEK293 TREx D1 cells, calcium flux, dopamine EC80; hits give low values | activity change, negative = inhibition, % at 10 µM | actives 3.2% (n = 360,000); in the data active = activity change below about -30%; note: % is set by controls: 0 for no effect and ±100 for the full control effect
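Tetracycline-induced HEK293 T-REx cells with force-coupled D1 receptor were loaded with a no-wash calcium dye. Compound was added after a 10 s baseline and read kinetically for 180 s; EC80 dopamine was then added and calcium flux followed another 180 s.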
D1 potentiator: enhances dopamine response at the human D1 receptor | P21728 | HEK293 TREx D1 cells, calcium flux, dopamine EC20 potentiation | potentiation, % at 10 µM | actives 0.036% (n = 360,000) | AID 504651; in the data active = potentiation above about 30%; note: 0% is about no effect
D3 antag: blocks the human D3 dopamine receptor; AID 652054; D3R cells, DiscoveRx beta-arrestin luminescence, antagonist mode; hits give low values; actives 2.5% (n = 360,000); max response, negative = inhibition, %; P35462; in the data active = max response below about -50%; inconclusive = no clear call, values can overlap the other calls; note: % is set by controls: 0 for no effect and ±100 for the full control effect
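Cells expressing the human receptor were seeded at 1500 cells/well, incubated overnight at 37 degrees C in 5% CO2, then exposed to library compounds with dopamine controls for 90 minutes at 37 degrees C before luminescent detection.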
D3 ag: agonists of human D3 dopamine receptor | AID 652048 | P35462 | actives 0.58% (n = 410,000) | max activation, % | D3R DiscoveRx beta-arrestin cells, luminescence, 90 min; in the data active = max activation above about 30%; note: 0% is about no effect
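Agonist-mode cell screen: cells plated at 1500/well and incubated overnight at 37 °C, then exposed to library compounds for 90 min at 37 °C. Detection reagent was added for 30–60 min at room temperature, and luminescence was read.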
ERG Ets-DNA blk: blocks human ERG Ets domain binding to DNA; fluorescence polarization, His-ERG Ets domain / labelled DNA; actives 0.028% (n = 370,000); Potency, µM (top dose mostly 76.9 µM), without a hit: at the top dose FP activity, negative = inhibition, actives largely listed as inhibitors; P11308; active = well fitted inhibition curve with a large enough effect in the polarisation, with a control signal flat; inconclusive = small, poorly fitted or top-dose-only effect, or effect the other way, or a change in a side signal; inactive = no such curve, though single readings can be large or run the other way; the % refers to the polarisation;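 note: polarization taken with two DNA probes labelled with fluorescein and Texas red; potency is the fitted concentration of half-maximal effect; % of control where 0% means no effect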
Target sequence (P11308 whole entry, looked up, the tested form may be a part): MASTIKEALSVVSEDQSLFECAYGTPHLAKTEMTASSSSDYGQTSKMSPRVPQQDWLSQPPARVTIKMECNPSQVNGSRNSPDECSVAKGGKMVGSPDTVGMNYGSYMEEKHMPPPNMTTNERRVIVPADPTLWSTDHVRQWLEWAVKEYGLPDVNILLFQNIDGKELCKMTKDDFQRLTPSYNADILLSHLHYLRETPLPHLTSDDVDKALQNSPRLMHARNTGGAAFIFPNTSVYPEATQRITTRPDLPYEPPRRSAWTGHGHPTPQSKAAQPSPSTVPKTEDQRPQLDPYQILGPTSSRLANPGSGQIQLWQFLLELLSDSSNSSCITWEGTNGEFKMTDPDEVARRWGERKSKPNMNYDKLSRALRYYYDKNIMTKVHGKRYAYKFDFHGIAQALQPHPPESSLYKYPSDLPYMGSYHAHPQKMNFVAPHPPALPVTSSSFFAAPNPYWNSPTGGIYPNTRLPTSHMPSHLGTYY
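His-tagged ERG Ets domain (1 uM in the protein solution; 300mM KCl, 50mM Tris-HCl, 1mM EDTA, 1mM DTT, pH 7.5) received compound, then a probe mix of 5 nM fluorescein-DNA and 100nM Texas-615-DNA. Fluorescence polarization was read for both dyes.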
* = called active by the depositor; ? = inconclusive; . = not tested or not shown; ! = not confirmed by another sample.

SMILES	D1 agonist	D1 antagonist	D1 potentiator	D3 antag	D3 ag	ERG Ets-DNA blk
COc1ccccc1/C=C/CN1CCN(c2ccccc2)CC1	2	-54*	-8	-64*	19	.
Cc1ccc(NC(=O)Nc2ccno2)cc1	1	-37*	-9	6	4	-5%
O=C(CO/N=C/c1ccccc1OC(F)F)NCc1ccco1	3	-12	-1	7	-1	-6%
COc1ccc(NC(=O)CN(C)CC(=O)N2CCCCCC2)cc1	2	-4	1	-65*	1	3%
CC(=O)Nc1ccc(NC(=O)c2cccc(C(=O)OC(C)C)n2)cc1	1	7	-4	11	0	-8%
CCN(CC)Cc1cc(Nc2ccnc3cc(Cl)ccc23)ccc1O	2	-83*!	-3	1	0	10%
O=C(/C=C/c1ccccc1Cl)N1CCN(c2ncccn2)CC1	3	-31*	-2	9	3	-5%
Cc1ccc(CNC(=O)C(Cc2ccccc2)NS(=O)(=O)c2ccc3c(c2)CCC(=O)N3)cc1 (stereo not given)	2	6	-5	-10	7	-3%
CCOC(=O)c1c(C(F)(F)F)cc(-c2ccc(F)cc2)nc1C	1	7	5	5	-4	2%
N#Cc1cn(CC(=O)N2CCCC2)c2ccccc12	0	14	0	-8	4	0%
O=C(O)c1cc(C(=O)O)cc(-c2ccc(/C=c3/sc4nc5ccccc5n4c3=O)o2)c1	4	11	2	-1	0	8%
CCCS(=O)(=O)NC(=O)C1(C)CCCN(C(=O)c2ccc(F)c(Cl)c2)C1 (stereo not given)	.	.	.	3	0	.
Cc1nnc(Nc2ccc(Cl)c(C(F)(F)F)c2)[nH]c1=O	-2	3	0	-15	-6	6%
c1ccc(Cc2c(C3CCCCC3)nc3c4ccccc4ccn23)cc1	.	.	.	?	-11	.
CC1(C)C2CCC1(C)C(OCC[N+](C)(C)CC(=O)OC1CCCCC1)C2 (stereo not given)	1	-66*	-3	10	-7	15%
CCNc1oc(/C=C/c2ccc(OCC)cc2)nc1C#N	0	-22	-4	7	3	-1%
O=C(CSc1n[nH]c(-c2ccncc2)n1)c1cccc([N+](=O)[O-])c1	1	-4	-4	-69*	-3	9%
CNC(=O)C1CCC(Cn2c(=O)c3sccc3n(CC(=O)NCc3ccc(OC)cc3)c2=O)CC1 (stereo not given)	3	16	0	.	-6	3%
CCOCc1c(C(=O)Nc2cc(OCC)c(N3CCOCC3)cc2OCC)oc2ccccc12	2	1	-4	63	12	-2%
COc1ccc(CNS(=O)(=O)c2ccc3c(c2)N(C(C)=O)CC(C)S3)cc1 (stereo not given)	11	1	-4	3	7	-4%
CCN(CC)C(=O)C1c2ccccc2Oc2ccccc21	32*	-1	3	?	4	-7%
CCN(C(=O)CSc1nnc(-c2ccccc2F)n1N)c1c(N)n(Cc2ccccc2)c(=O)[nH]c1=O	.	.	.	31	4	-7%
COc1ccc(/C=C/C(=O)O/N=C(\N)c2cccnc2)cc1OC	2	7	-3	0	3	-5%
Cc1cc(C)cc(NC(=S)N2CCN(C(=O)c3ccco3)CC2)c1	0	-39*	15	-5	1	13%
COc1cccc(-c2nc(CS(=O)(=O)CC(=O)Nc3cccc(C)c3C)c(C)o2)c1	-2	3	0	-26	5	-12%
SMILES	D1 agonist	D1 antagonist	D1 potentiator	D3 antag	D3 ag	ERG Ets-DNA blk
O=C(NNS(=O)(=O)c1ccccc1)Nc1ccc(F)cc1	1	-36*	-7	8	1	-1%
COc1nc(-c2ccccc2)ccc1-c1noc(-c2ccco2)n1	7	-4	-21	24	-1	13%
COc1ccc(-c2nc3cccc(C)n3c2NCc2ccco2)cc1OC	0	-31*	-8	-52*	6	7%
CNC(=S)NNC(=O)COc1cccc(C)c1C	0	3	6	-62*	-5	3%
Cc1cccn2c(=O)c3cc(C(=O)NCCc4ccccc4)c(=N)n(Cc4ccco4)c3nc12	-3	-10	-2	-100*	-16	-2%
Cc1ccc(CNc2c(C=O)c(=O)[nH]c3ccccc23)cc1	6	-51*	-2	0	0	-3%
CCOc1ccc(NC(=O)COc2ccc(C(=O)NCC3CCCO3)cc2OC)cc1 (stereo not given)	2	-37*	12	11	0	-1%
CCc1ccc(OCC(=O)N(C)C2CCS(=O)(=O)C2)cc1 (stereo not given)	10	-15	0	-21	-3	6%
Cc1ccc(S(=O)(=O)N(CC(O)Cn2c3ccccc3c3ccccc32)c2cccc(C(=O)NCCO)c2)cc1 (stereo not given)	6	0	0	.	0	2%
Cc1ccc(SCCC(=O)Nc2ccc(Br)c(C)c2)cc1	10	-33*	-11	-6	3	.
CC(C)CSc1ccccc1NC(=O)c1sc2nc(-c3ccncc3)ccc2c1N	7	-31*	-3	.	-4	-3%
O=C(CCCN1CCC(O)(c2ccc(Br)cc2)CC1)c1ccc(F)cc1	70*	-87*	-2	-122*	-83	15%
Cc1ccc(S(=O)(=O)c2cn(Cc3cccc(C)c3)c3cc4c(cc3c2=O)OCO4)cc1	15	-9	-4	.	-9	-1%
N#Cc1cc2ccccc2nc1N	2	11	1	-26	-6	6%
COC(=O)c1c(C)oc(C)c1S(=O)(=O)NCC1CC1	3	-5	-11	7	7	7%
Cc1ccc(C(=S)N2CCN(Cc3ccccc3)CC2)s1	9	19	4	-69*	-10	1%
CCN(CC)CCNC(=O)C(C)c1nn(CC)c(=O)c2ccccc12 (stereo not given)	1	-57*	3	3	3	-6%
CCOC(=O)C1=C(C)NC(C)=C(C(=O)OC)C1c1cccc(Cl)c1Cl (stereo not given)	1	-18	-4	25	8	-18%
COCC(=O)Nc1c(C(=O)Nc2cccc(OC)c2)oc2ccccc12	3	12	-1	15	9	-2%
CCOc1ccccc1NC(=O)CSc1nnc(CNC(=O)COc2ccc(Cl)cc2)o1	6	-38*	-9	-15	1	1%
COc1ccccc1N1CCN(C(=O)c2cc3c(=O)n(C)c4ccccc4c3n2C)CC1	0	-13	-2	-19	-3	2%
COc1ccccc1NC(=O)c1ccc(S(=O)(=O)N2CCOCC2)cc1	-1	6	2	-7	-5	2%

Screening data: PubChem, National Center for Advancing Translational Sciences (NCATS)
